# Records with an inconclusive call do not appear. Activity calls are given as the source filed them. How the source made its calls: active means hit-call score of the fitted dose curve at least 0.9, where 1 is the maximum; inconclusive means response in the unintended direction; inactive means score below 0.9.
# Assays:
# [1] = ACEA_ER_AUC_viability: ACEA Biosciences xCELLigence Real-Time Cell Analysis on Estrogen Receptor Agonism for Viability (AID 2283782);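 further: hit means loss of impedance signal meaning reduced cell growth or viability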
# In short: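 Read-out: real-time electrical impedance (RT-CES) area under curve, loss of signal taken as reduced viability, normalized to DMSO baseline. T-47D cells, charcoal-stripped serum medium, compounds up to 100 uM final, continuous exposure, 80 h.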
# [2] = test system: frog Estrogen Receptor (ESR1), gene 398734; experiment: ATG_frER1_XSP1: Attagene TRANS-FACTORIAL Multi-Species (XSP1) HepG2 Assay for frog Estrogen Receptor (ESR1) (AID 2283777)
# In short: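 Transient MRTU transfection, HepG2 (human liver); 24 h dosing, 3 nM 6α-fluorotestosterone co-added; RNA → RT-PCR → 6-FAM labeling → CE; upward activity vs DMSO.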
# [3] = test system: zebrafish Estrogen Receptor (ESR2A), gene 317734; experiment: ATG_zfER2a_XSP1: Attagene TRANS-FACTORIAL Multi-Species (XSP1) HepG2 Assay for zebrafish Estrogen Receptor (ESR2A) (AID 2283778)
# In short: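 Transient transfection of HepG2 (human liver) with MRTU constructs; chemical dosing for 24 h; medium contained 3 nM 6-alpha-fluorotestosterone to partly stimulate AR. RT-PCR/CE fluorescence of reporter transcripts; positive direction vs DMSO.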
# [4] = molecular target: chicken Estrogen Receptor (ESR1), ESR1 (gene 396099) (UniProt P06212); experiment: ATG_chERa_XSP1: Attagene TRANS-FACTORIAL Multi-Species (XSP1) HepG2 Assay for chicken Estrogen Receptor (ESR1) (AID 2283779)
# In short: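 Read-out: fluorescent reporter mRNA fragments resolved by capillary electrophoresis after RT-PCR and HpaI digestion. Transfected HepG2 cells carried chimeric NR-Gal4 constructs, were dosed 24 h with 3 nM 6-alpha-fluorotestosterone added, and activity was fitted upward relative to DMSO.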
# [5] = molecular target: Estrogen receptor (Homo sapiens) (UniProt P03372); experiment: ATG_hERa_XSP1: Attagene TRANS-FACTORIAL Multi-Species (XSP1) HepG2 Assay for human Estrogen Receptor (ESR1) (AID 2283780)
# In short: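 Reporter transcripts from multiplexed GAL4-UAS units driven by NR-Gal4 chimeras in transiently transfected HepG2 were measured by RT-PCR with capillary electrophoresis 24 h post-dose, with 3 nM 6-alpha-fluorotestosterone present; gain-of-signal relative to DMSO.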
# [6] = test system: turtle Estrogen Receptor (ESR1), gene 101933533; experiment: ATG_trERa_XSP1: Attagene TRANS-FACTORIAL Multi-Species (XSP1) HepG2 Assay for turtle Estrogen Receptor (ESR1) (AID 2283781)
# In short: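 Transfect HepG2 with reporter units → dose chemical 24 h (medium has 3 nM 6-alpha-fluorotestosterone) → isolate RNA, RT-PCR → FAM primer extension, HpaI digest → capillary electrophoresis; gain of signal vs DMSO.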
# [7] = test system: turtle Androgen Receptor (AR), gene 101947425; experiment: ATG_trAR_XSP1: Attagene TRANS-FACTORIAL Multi-Species (XSP1) HepG2 Assay for turtle Androgen Receptor (AR) (AID 2283786)
# In short: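 Partial androgen stimulation is provided by 3 nM 6-alpha-fluorotestosterone in a multi-species trans-factorial panel expressing a turtle AR–GAL4 fusion in HepG2. After 24 h, reporter mRNA is measured by RT-PCR and capillary electrophoresis and fitted upward against DMSO.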
# [8] = molecular target: GAL4 Transcription Factor (Internal Marker), GAL4 (gene 855828) (UniProt P04386); experiment: ATG_GAL4_XSP1: Attagene TRANS-FACTORIAL Multi-Species (XSP1) HepG2 Assay for GAL4 Transcription Factor (Internal Marker) (AID 2283789)
# In short: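 This background-control endpoint measures GAL4-driven reporter mRNA via RT-PCR and capillary electrophoresis of labelled fragments. Transiently transfected HepG2 cells were treated 24 h, with 3 nM 6-alpha-fluorotestosterone included, and gain-of-signal was fitted against DMSO.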
# [9] = ATG_M_06_XSP1: Attagene TRANS-FACTORIAL Multi-Species (XSP1) HepG2 Assay for M06 Transcription Factor (Internal Marker) (AID 2283790)
# In short: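 This background-control readout tracks M06 reporter mRNA, measured by RT-PCR and capillary electrophoresis. HepG2 cells transiently carrying the GAL4-UAS reporter panel were dosed for 24 h with 3 nM 6-alpha-fluorotestosterone added for partial AR stimulation; increases were scored relative to DMSO.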
# [10] = ATG_M_61_XSP1: Attagene TRANS-FACTORIAL Multi-Species (XSP1) HepG2 Assay for M61 Transcription Factor (Internal Marker) (AID 2283797)
# In short: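 Background-control readout: reporter transcripts measured by RT-PCR and capillary electrophoresis 24 h after dosing transiently transfected HepG2 multi-reporter cells, with 3 nM 6-alpha-fluorotestosterone present. Fitted in the positive direction relative to DMSO.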
# [11] = ATG_M_19_XSP1: Attagene TRANS-FACTORIAL Multi-Species (XSP1) HepG2 Assay for M19 Transcription Factor (Internal Marker) (AID 2283798)
# In short: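 Readout is reporter mRNA induction quantified via RT-PCR, 6-FAM labeling, HpaI digestion and capillary electrophoresis, fitted in the positive direction versus DMSO baseline. Transfected HepG2 cells exposed 24 h, medium including 3 nM 6-alpha-fluorotestosterone.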
# [12] = ATG_M_32_XSP1: Attagene TRANS-FACTORIAL Multi-Species (XSP1) HepG2 Assay for M32 Transcription Factor (Internal Marker) (AID 2283799)
# In short: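 Reporter transcripts from the M32 internal-control unit measured by RT-PCR, FAM labelling, HpaI digestion and capillary electrophoresis after 24 h compound exposure of transfected HepG2, 3 nM 6-alpha-fluorotestosterone included; DMSO baseline, positive-direction fit.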
# [13] = molecular target: mouse Peroxisome Proliferator-activated Receptor gamma (PPARg), Pparg (gene 19016) (UniProt P37238); experiment: ATG_mPPARg_XSP1: Attagene TRANS-FACTORIAL Multi-Species (XSP1) HepG2 Assay for mouse Peroxisome Proliferator-activated Receptor gamma (PPARg) (AID 2283802)
# In short: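 Readout is reporter mRNA induction, measured by RT-PCR with 6-FAM labelling, HpaI digestion and capillary electrophoresis, 24 h post-dose relative to DMSO. Transient multi-reporter transfection of human HepG2 with mouse PPARg–GAL4 fusion; 3 nM 6-alpha-fluorotestosterone included.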
# [14] = molecular target: Nuclear receptor subfamily 1 group I member 2 (Mus musculus) (UniProt O54915); experiment: ATG_mPXR_XSP1: Attagene TRANS-FACTORIAL Multi-Species (XSP1) HepG2 Assay for mouse Pregnane X Receptor (PXR) (AID 2283803)
# In short: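 Transiently transfected HepG2 cells expressing a receptor-Gal4 chimera drive a GAL4-UAS reporter; 3 nM 6-alpha-fluorotestosterone included. Reporter mRNA read 24 h post-dose by RT-PCR and capillary electrophoresis; gain of signal relative to DMSO.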
# [15] = molecular target: human Thyroid hormone Receptor alpha (TRa), THRA (gene 7067) (UniProt P10827); experiment: ATG_hTRa_XSP1: Attagene TRANS-FACTORIAL Multi-Species (XSP1) HepG2 Assay for human Thyroid hormone Receptor alpha (TRa) (AID 2283805)
# In short: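 Reporter transcripts from the human TRa-Gal4 TRANS unit quantified by RT-PCR, fluorescent labeling and capillary electrophoresis after 24 hours of chemical exposure in transfected HepG2 cells; medium contains 3 nM 6-alpha-fluorotestosterone. Positive direction fit against DMSO.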
# [16] = molecular target: zebrafish Thyroid Hormone Receptor alpha (TRa), thraa (gene 30670) (UniProt Q98867); experiment: ATG_zfTRa_XSP1: Attagene TRANS-FACTORIAL Multi-Species (XSP1) HepG2 Assay for zebrafish Thyroid Hormone Receptor alpha (TRa) (AID 2283807)
# In short: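 Reporter transcripts driven by a chimeric zebrafish TRa–Gal4 protein were measured by RT-PCR with fluorescent labelling and capillary electrophoresis. These came from transiently transfected HepG2 cells after 24 h chemical exposure, with 3 nM 6-alpha-fluorotestosterone added; baseline was DMSO.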
# AR (gene 367) [17] = molecular target: AR (gene 367) (UniProt P10275); experiment: ACEA_AR_agonist_80hr: ACEA Biosciences xCELLigence Real-Time Cell Analysis on Androgen Receptor Agonism for Proliferation (AID 2283783);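 further: hits increase impedance growth signal above DMSO baseline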
# In short: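 Impedance (RT-CES) growth signal at 80 h post-dose; 22Rv1 cells, 8-pt 1:4 series, top 100 uM final, DMSO ≤0.5%; duplicate plates; gain-of-signal fit relative to DMSO baseline.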
# AR (gene 367) [18] = molecular target: AR (gene 367) (UniProt P10275); experiment: ACEA_AR_antagonist_80hr: ACEA Biosciences xCELLigence Real-Time Cell Analysis on Androgen Receptor Antagonism for Proliferation (AID 2283787);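 further: 22Rv1 human prostate cancer cells with growth followed by electrical impedance; hits lower the impedance growth signal relative to DMSO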
# In short: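 Measures real-time proliferation of 22Rv1 prostate cancer cells by electrode impedance at 80 hours after dosing. Test articles ran at eight concentrations (1:4 steps, top 100 uM final) in biological duplicate.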
# [19] = molecular target: frog Thyroid hormone Receptor alpha (TRa), thra-a (gene 397942) (UniProt P15204); experiment: ATG_frTRa_XSP1: Attagene TRANS-FACTORIAL Multi-Species (XSP1) HepG2 Assay for frog Thyroid hormone Receptor alpha (TRa) (AID 2283804)
# In short: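 Reporter transcript induction, measured by RT-PCR with 6-FAM labelling and capillary electrophoresis, 24 hr after dosing transiently transfected HepG2 cells expressing a frog TRa-GAL4 fusion; medium contained 3 nM 6-alpha-fluorotestosterone; increase over DMSO scored.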
# Sequence of human Thyroid hormone Receptor alpha (TRa), THRA (gene 7067) (P10827 whole entry, looked up, the tested form may be a part): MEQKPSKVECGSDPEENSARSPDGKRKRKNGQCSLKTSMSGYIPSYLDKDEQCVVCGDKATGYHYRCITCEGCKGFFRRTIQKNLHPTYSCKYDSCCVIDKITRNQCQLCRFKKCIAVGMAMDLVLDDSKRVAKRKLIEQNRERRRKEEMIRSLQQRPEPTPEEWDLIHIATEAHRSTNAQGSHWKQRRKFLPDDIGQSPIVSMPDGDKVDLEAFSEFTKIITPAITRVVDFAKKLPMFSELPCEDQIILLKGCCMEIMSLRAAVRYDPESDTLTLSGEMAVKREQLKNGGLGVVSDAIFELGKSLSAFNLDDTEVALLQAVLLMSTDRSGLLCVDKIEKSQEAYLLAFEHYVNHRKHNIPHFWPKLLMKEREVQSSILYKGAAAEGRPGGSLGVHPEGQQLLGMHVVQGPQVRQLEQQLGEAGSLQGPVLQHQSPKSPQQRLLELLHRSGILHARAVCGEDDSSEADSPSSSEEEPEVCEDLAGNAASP
# Sequence of chicken Estrogen Receptor (ESR1), ESR1 (gene 396099) (P06212 whole entry, looked up, the tested form may be a part): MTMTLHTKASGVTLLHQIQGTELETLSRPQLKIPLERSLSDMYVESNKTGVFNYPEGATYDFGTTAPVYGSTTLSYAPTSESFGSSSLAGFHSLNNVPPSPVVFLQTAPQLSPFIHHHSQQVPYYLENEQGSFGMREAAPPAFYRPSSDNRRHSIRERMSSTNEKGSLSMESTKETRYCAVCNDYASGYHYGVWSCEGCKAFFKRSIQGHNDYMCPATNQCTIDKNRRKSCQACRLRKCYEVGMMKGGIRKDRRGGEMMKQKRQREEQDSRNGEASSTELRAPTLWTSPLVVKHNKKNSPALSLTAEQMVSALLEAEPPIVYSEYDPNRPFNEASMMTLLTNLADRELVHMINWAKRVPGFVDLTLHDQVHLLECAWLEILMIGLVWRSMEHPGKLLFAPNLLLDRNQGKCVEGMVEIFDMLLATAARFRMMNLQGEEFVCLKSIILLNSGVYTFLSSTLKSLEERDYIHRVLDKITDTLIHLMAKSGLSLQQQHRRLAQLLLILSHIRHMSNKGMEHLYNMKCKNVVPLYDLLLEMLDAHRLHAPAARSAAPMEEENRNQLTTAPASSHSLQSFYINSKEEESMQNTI
# Sequence of AR (gene 367) (P10275 whole entry, looked up): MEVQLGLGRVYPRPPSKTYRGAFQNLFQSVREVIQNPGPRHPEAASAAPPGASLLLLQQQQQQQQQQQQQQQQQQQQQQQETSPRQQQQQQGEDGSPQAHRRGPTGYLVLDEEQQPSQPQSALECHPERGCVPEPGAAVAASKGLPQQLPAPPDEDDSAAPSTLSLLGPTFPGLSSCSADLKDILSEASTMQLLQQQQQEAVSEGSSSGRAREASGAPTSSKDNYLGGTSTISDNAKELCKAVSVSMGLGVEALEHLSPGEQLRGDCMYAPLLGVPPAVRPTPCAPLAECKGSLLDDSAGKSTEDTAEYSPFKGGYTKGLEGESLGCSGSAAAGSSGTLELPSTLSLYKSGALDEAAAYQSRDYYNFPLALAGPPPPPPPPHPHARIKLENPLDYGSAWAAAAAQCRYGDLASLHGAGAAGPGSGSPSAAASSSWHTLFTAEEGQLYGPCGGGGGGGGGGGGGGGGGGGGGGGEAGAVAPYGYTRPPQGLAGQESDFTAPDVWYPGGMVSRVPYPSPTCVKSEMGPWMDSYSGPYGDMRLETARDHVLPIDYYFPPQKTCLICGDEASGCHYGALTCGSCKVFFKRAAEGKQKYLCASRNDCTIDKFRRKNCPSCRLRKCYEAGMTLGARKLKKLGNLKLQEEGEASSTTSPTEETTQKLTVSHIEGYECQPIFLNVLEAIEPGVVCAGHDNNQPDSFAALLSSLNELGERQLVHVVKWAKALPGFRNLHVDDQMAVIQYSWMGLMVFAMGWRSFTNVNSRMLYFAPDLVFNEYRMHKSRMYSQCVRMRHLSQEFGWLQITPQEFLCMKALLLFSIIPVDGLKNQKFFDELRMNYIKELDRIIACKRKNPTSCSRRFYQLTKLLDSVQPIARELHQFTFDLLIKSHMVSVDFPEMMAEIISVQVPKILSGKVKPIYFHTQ
# Sequence of zebrafish Thyroid Hormone Receptor alpha (TRa), thraa (gene 30670) (Q98867 whole entry, looked up, the tested form may be a part): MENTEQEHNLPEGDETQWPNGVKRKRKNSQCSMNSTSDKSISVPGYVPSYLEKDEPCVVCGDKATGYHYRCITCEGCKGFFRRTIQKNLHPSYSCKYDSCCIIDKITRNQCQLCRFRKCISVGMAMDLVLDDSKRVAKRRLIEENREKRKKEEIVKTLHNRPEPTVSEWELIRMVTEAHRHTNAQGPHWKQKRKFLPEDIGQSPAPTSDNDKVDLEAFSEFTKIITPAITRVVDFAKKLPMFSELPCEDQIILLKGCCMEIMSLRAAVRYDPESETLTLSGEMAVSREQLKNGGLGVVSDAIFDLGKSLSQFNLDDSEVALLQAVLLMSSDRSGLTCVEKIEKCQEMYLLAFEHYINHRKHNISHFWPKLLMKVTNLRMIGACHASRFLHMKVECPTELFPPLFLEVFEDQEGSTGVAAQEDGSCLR
# Sequence of GAL4 Transcription Factor (Internal Marker), GAL4 (gene 855828) (P04386 whole entry, looked up, the tested form may be a part): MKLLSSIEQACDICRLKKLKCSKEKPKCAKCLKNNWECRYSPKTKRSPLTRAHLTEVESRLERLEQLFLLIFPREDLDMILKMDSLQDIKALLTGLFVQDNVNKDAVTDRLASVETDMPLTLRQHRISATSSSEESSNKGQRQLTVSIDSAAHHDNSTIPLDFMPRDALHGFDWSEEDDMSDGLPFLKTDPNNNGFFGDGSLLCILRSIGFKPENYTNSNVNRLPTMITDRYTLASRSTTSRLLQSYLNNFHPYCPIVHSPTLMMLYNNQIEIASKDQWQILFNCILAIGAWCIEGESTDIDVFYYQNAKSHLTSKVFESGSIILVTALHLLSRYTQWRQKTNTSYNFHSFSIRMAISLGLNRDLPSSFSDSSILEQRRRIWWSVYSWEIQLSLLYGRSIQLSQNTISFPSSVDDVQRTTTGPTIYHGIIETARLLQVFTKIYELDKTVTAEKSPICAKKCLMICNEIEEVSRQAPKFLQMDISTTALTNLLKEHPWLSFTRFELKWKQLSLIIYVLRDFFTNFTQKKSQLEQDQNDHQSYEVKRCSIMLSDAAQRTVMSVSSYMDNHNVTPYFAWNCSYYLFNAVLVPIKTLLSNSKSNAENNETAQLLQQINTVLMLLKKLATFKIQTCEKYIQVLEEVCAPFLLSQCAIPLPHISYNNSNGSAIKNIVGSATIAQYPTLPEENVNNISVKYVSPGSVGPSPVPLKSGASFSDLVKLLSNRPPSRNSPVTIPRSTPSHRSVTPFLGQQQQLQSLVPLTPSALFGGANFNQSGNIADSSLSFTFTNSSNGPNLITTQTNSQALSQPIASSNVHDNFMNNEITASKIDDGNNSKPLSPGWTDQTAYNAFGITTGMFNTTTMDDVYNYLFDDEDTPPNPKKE
# Sequence of Nuclear receptor subfamily 1 group I member 2 (Mus musculus) (O54915 whole entry, looked up, the tested form may be a part): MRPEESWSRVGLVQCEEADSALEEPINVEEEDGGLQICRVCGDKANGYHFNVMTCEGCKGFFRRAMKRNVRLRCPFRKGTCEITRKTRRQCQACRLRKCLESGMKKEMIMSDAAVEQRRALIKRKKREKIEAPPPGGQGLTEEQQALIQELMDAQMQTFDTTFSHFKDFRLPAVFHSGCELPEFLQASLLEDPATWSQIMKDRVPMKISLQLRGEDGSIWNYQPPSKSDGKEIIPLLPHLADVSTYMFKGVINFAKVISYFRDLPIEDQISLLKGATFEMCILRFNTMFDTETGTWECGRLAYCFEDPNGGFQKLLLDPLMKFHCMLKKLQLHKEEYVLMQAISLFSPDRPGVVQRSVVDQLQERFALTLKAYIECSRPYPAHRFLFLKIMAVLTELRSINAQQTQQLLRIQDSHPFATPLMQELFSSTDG
# Sequence of Estrogen receptor (Homo sapiens) (P03372 whole entry, looked up, the tested form may be a part): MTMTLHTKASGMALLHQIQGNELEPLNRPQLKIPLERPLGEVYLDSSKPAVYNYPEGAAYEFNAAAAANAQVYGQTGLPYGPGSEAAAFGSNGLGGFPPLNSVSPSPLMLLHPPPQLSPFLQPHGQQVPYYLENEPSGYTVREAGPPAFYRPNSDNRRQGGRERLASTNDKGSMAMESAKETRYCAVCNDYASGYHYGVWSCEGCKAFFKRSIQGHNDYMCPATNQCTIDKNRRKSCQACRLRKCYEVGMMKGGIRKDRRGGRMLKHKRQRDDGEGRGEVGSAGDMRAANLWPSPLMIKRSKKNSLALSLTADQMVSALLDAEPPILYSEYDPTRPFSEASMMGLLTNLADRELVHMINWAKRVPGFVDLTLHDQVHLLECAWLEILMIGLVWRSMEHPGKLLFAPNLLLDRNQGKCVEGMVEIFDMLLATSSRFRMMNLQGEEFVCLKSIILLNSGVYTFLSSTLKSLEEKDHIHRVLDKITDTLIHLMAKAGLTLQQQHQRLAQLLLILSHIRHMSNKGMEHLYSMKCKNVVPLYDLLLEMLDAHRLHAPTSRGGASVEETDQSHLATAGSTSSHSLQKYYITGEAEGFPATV
# Sequence of frog Thyroid hormone Receptor alpha (TRa), thra-a (gene 397942) (P15204 whole entry, looked up, the tested form may be a part): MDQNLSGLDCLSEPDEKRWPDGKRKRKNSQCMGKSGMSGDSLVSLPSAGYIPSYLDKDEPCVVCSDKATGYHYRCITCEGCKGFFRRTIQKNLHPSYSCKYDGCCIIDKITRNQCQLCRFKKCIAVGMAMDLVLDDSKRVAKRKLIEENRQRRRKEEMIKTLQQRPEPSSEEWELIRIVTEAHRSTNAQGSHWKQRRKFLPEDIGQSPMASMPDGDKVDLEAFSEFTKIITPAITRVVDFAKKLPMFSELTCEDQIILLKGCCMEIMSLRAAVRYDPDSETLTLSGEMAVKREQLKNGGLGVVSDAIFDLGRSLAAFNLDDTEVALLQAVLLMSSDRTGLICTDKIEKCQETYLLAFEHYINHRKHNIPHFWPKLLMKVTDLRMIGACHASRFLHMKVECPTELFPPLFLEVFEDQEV
smiles,measurement,setting,value
Cc1ccc(S(=O)(=O)C(I)I)cc1,AC50,[1],4.22 µM (active)
CCC(C)CO (stereo not drawn),AC50,[1],74.7 µM (active)
C[Si](C)O[Si](C)C,AC50,[1],50 µM (active)
CCc1cc(Cc2cc(CC)c(N)c(CC)c2)cc(CC)c1N,AC50,[1],68.3 µM (active)
Brc1ccccn1,outcome,[1],inactive
CO[Si](CCCOCC1CO1)(OC)OC (stereo not drawn),AC50,[1],76.8 µM (active)
CC1=CC2C3C=CC(C3)C2C1C (stereo not drawn),AC50,[1],50 µM (active)
CCCCCCCCCCCC(=O)Cl,AC50,[1],79.8 µM (active)
CCN(CCO)S(=O)(=O)C(F)(F)C(F)(F)C(F)(F)C(F)(F)C(F)(F)C(F)(F)C(F)(F)C(F)(F)F,AC50,[1],20.2 µM (active)
CCCCCC/C=C/CCCCCCCC(=O)O,AC50,[1],50 µM (active)
O=C1c2ccccc2C(=O)c2c(Cl)cccc21,outcome,[1],inactive
CCn1c2ccccc2c2ccccc21,AC50,[1],66.3 µM (active)
CCCCOC(=O)C(C)O (stereo not drawn),outcome,[1],inactive
CCOCN(C(=O)CS(=O)(=O)O)c1c(C)cccc1CC,outcome,[1],inactive
O=C(Cl)C(F)(F)C(F)(F)C(F)(F)C(F)(F)C(F)(F)C(F)(F)F,outcome,[1],inactive
N#CCCOCCC#N,outcome,[1],inactive
CC(C)(C)C(=O)C1C(=O)c2ccccc2C1=O,AC50,[1],88.2 µM (active)
O=C(c1ccccc1)c1ccc(O)cc1O,AC50,[2],0.652 µM (active)
same,AC50,[3],1.65 µM (active)
same,AC50,[4],1.55 µM (active)
same,AC50,[5],3.15 µM (active)
same,AC50,[6],2.24 µM (active)
same,outcome,[7],inactive
same,outcome,[8],inactive
same,outcome,[9],inactive
same,outcome,[10],inactive
same,outcome,[11],inactive
same,outcome,[12],inactive
same,outcome,[13],inactive
same,outcome,[14],inactive
same,outcome,[15],inactive
same,outcome,[16],inactive
c1ccc(C[P+](c2ccccc2)(c2ccccc2)c2ccccc2)cc1,AC50,[1],83.7 µM (active)
CCCCOC(=O)[C@H](C)O,outcome,[1],inactive
CCCCCCCCn1sc(Cl)c(Cl)c1=O,AC50,[1],1.99 µM (active)
O=C1OC(=O)c2ccc3c4c(ccc1c24)C(=O)OC3=O,outcome,[1],inactive
O=S(=O)(O)CCC(F)(F)C(F)(F)C(F)(F)C(F)(F)F,outcome,[1],inactive
COCCC(=O)OC,outcome,[1],inactive
CSc1ccc(Cl)cc1,outcome,[1],inactive
O=C(O)C(F)(F)C(F)(F)C(F)(F)C(=O)O,outcome,[1],inactive
NC(=O)C(F)(F)C(F)(F)C(F)(F)C(F)F,outcome,[1],inactive
NC(=O)C(F)(F)C(F)(F)C(F)(F)C(F)(F)C(F)(F)C(F)(F)C(F)(F)F,outcome,[1],inactive
CCOC(C=C(C)CCC=C(C)C)OCC,AC50,[1],11.3 µM (active)
CCOCOCC,outcome,[1],inactive
C=CCOC(=O)CC(C)C,outcome,[1],inactive
Oc1ccc(C2(c3ccc(O)c(C4CCCCC4)c3)CCCCC2)cc1C1CCCCC1,AC50,[1],38.9 µM (active)
CCOC(OCC)OCC,outcome,[1],inactive
C[C@]12CC[C@H]3C(=CCc4cc(O)ccc43)[C@@H]1CCC2=O,AC50,[2],0.0202 µM (active)
same,AC50,[3],0.0139 µM (active)
same,AC50,[4],0.00659 µM (active)
same,AC50,[6],0.00594 µM (active)
same,outcome,AR (gene 367) [17],inactive
same,AC50,AR (gene 367) [18],0.687 µM (active)
same,outcome,[9],inactive
same,outcome,[10],inactive
same,outcome,[19],inactive
same,outcome,[15],inactive
same,outcome,[16],inactive

# Reference: PubChem BioAssay (EPA / NIEHS)
